# Inconclusive results are not listed. Active and inactive are the calls of the source. Rule for the calls, unless noted: active = hit-call score of the fitted dose curve at least 0.9, where 1 is the maximum; inactive = score below 0.9.
# What was measured:
# [1] = read-out: Monokine induced gamma interferon (MIG), CXCL9 (gene 4283); assay: BSK_3C_MIG: BioMAP Diversity Plus: 3C Assay for Monokine induced gamma interferon (MIG) Biomarker Activity (AID 2283021); details: primary human endothelial cells (HUVEC); actives raise or lower the signal
# Outline: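 HUVEC, 3C system; 24 h chemical exposure; MIG by ELISA; bidirectional fit vs DMSO baseline.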
# [2] = target: human Vitamin D Receptor (VDR), VDR (gene 7421) (UniProt P11473); assay: ATG_VDR_TRANS: Attagene TRANS-FACTORIAL HepG2 Assay for human Vitamin D Receptor (VDR) (AID 2283022; active = hit-call score of the fitted dose curve at least 0.9, where 1 is the maximum)
# Outline: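 HepG2 cells were transiently transfected with multiple GAL4-UAS reporter units, so signal reflects exogenous chimeric receptor-Gal4 activity. After 24 h compound exposure, reporter mRNA was measured by RT-PCR, fluorescent labelling and capillary electrophoresis, fitted for gain of signal versus DMSO.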
# [3] = BSK_3C_SRB: Viability Assessment in the BioMAP Diversity Plus: 3C Assay (AID 2283023); details: primary human endothelial cells (HUVEC);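 note: fitted both ways against DMSO so a hit may be signal rise or drop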
# Outline: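 Primary human umbilical vein endothelial cells in the 3C system were read 24 h after compound dosing. Total protein was stained with 0.1% sulforhodamine B after 10% TCA fixation and read at 560 nm, with bidirectional fitting against DMSO as baseline.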
# [4] = BSK_3C_Vis: BioMAP Diversity Plus: 3C Assay for Morphology Visualization (AID 2283025); details: primary human endothelial cells (HUVEC);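 note: fitted both ways so gain or loss versus DMSO counts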
# Outline: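 HUVEC, 3C system; light microscopy of morphology at 24 h post-dose. Bidirectional fit vs DMSO baseline. Secondary readout, background-control function.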
# [5] = read-out: Pselectin, SELP (gene 6403); assay: BSK_4H_Pselectin: BioMAP Diversity Plus: 4H Assay for Pselectin Biomarker Activity (AID 2283026); details: primary human endothelial cells (HUVEC); actives raise or lower the signal
# Outline: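 HUVEC, 24 h chemical exposure; P-selectin read by ELISA. Bidirectional curve fit vs DMSO baseline; gain or loss of signal scored.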
# [6] = BSK_4H_SRB: Viability Assessment in the BioMAP Diversity Plus: 4H Assay (AID 2283027); details: primary human endothelial cells (HUVEC);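 note: cells exposed to compound for 24 h before staining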;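 for AC50: curves fitted both ways versus DMSO so AC50 may be loss or gain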
# Outline: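 Cytotoxicity readout: sulforhodamine B (0.1%) staining of total protein after 10% TCA fixation, measured at 560 nm in human umbilical vein endothelium at 24 h. DMSO set the baseline; fitting was bidirectional.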
# [7] = BSK_BE3C_SRB: Viability Assessment in the BioMAP Diversity Plus: BE3C Assay (AID 2283028); details: primary human bronchial epithelial cells
# Outline: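 Human primary bronchial epithelial cells were exposed to test chemicals for 24 h. Total protein in parallel cultures was then measured by staining with 0.1% sulforhodamine B after 10% TCA fixation, with absorbance read at 560 nm. Activity was fitted bidirectionally against DMSO.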
# [8] = read-out: Thrombomodulin, THBD (gene 7056); assay: BSK_3C_Thrombomodulin: BioMAP Diversity Plus: 3C Assay for Thrombomodulin Biomarker Activity (AID 2283029); details: primary human endothelial cells (HUVEC); actives raise or lower the signal
# Outline: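 HUVEC, 3C conditions; compound 24 h; thrombomodulin by ELISA; bidirectional curve fit vs DMSO baseline; parallel SRB total-protein staining for cytotoxicity.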
# [9] = read-out: Urokinase-type plasminogen activator receptor (uPAR), PLAUR (gene 5329); assay: BSK_4H_uPAR: BioMAP Diversity Plus: 4H Assay for Urokinase-type plasminogen activator receptor (uPAR) Biomarker Activity (AID 2283030); details: primary human endothelial cells (HUVEC); actives raise or lower the signal
# Outline: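 Primary human umbilical vein endothelial cells were exposed to chemical for 24 h before cell-surface uPAR was quantified by ELISA. Activity was fitted bidirectionally against the DMSO negative control baseline.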
# [10] = read-out: Vascular endothelial growth factor receptor 2 (Homo sapiens) (UniProt P35968); assay: BSK_4H_VEGFRII: BioMAP Diversity Plus: 4H Assay for Vascular endothelial growth factor receptor 2 (VEGFR2) Biomarker Activity (AID 2283031); details: primary human endothelial cells (HUVEC); actives raise or lower the signal
# Outline: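 Primary human umbilical vein endothelial cells in the BioMAP 4H system were dosed with test chemical, and 24 h later VEGFRII was measured by ELISA. Activity was fitted bidirectionally against DMSO as negative control and baseline.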
# [11] = read-out: Human Leukocyte Antigen - DR isotype (HLADR), HLA-DRA (gene 3122); assay: BSK_BE3C_HLADR: BioMAP Diversity Plus: BE3C Assay for Human Leukocyte Antigen - DR isotype (HLADR) Biomarker Activity (AID 2283032); details: primary human bronchial epithelial cells; actives raise or lower the signal
# Outline: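 Primary human bronchial epithelial cells (BE3C); 24 h chemical exposure; HLA-DR by ELISA; bidirectional curve fit vs DMSO baseline.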
# [12] = read-out: Vascular cell adhesion molecule 1 (VCAM1), VCAM1 (gene 7412); assay: BSK_4H_VCAM1: BioMAP Diversity Plus: 4H Assay for Vascular cell adhesion molecule 1 (VCAM1) Biomarker Activity (AID 2283033); details: primary human endothelial cells (HUVEC); actives raise or lower the signal;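 note: cell-surface VCAM-1 protein measured by ELISA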
# Outline: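 HUVEC, 24 h post-dose; VCAM-1 by ELISA. Bidirectional curve fit vs DMSO baseline. Parallel SRB total-protein stain (0.1% SRB after 10% TCA fixation, 560 nm) for cytotoxicity.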
# [13] = read-out: Interferon-gamma inducible Protein 10 (IP10), CXCL10 (gene 3627); assay: BSK_BE3C_IP10: BioMAP Diversity Plus: BE3C Assay for Interferon-gamma inducible Protein 10 (IP10) Biomarker Activity (AID 2283034); details: primary human bronchial epithelial cells; actives raise or lower the signal
# Outline: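 ELISA readout of IP-10 in BE3C system: primary human bronchial epithelial cells, 24 h post-dosing; bidirectional curve fit vs DMSO baseline.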
# [14] = read-out: Monokine induced gamma interferon (MIG), CXCL9 (gene 4283); assay: BSK_BE3C_MIG: BioMAP Diversity Plus: BE3C Assay for Monokine induced gamma interferon (MIG) Biomarker Activity (AID 2283035); details: primary human bronchial epithelial cells; actives raise or lower the signal;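 note: MIG protein measured by ELISA in BE3C cultures after 24 h of dosing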
# Outline: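 hu bronchial epithelial 1° cells, 24 h cpd; MIG by ELISA; bidirectional fit, DMSO = baseline.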
# [15] = read-out: Transforming growth factor beta 1 (TGFb1), TGFB1 (gene 7040); assay: BSK_BE3C_TGFb1: BioMAP Diversity Plus: BE3C Assay for Transforming growth factor beta 1 (TGFb1) Biomarker Activity (AID 2283036;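 note: TGF-b1 protein level measured by ELISA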); details: primary human bronchial epithelial cells; actives raise or lower the signal
# Outline: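 Read-out: ELISA for TGF-b1 in primary human bronchial epithelial cultures, 24 h post-dose. Bidirectional curve fitting vs DMSO control; gain or loss of signal both scored.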
# [16] = read-out: Plasminogen activator inhibitor-1 (PAI1), SERPINE1 (gene 5054); assay: BSK_BE3C_PAI1: BioMAP Diversity Plus: BE3C Assay for Plasminogen activator inhibitor-1 (PAI1) Biomarker Activity (AID 2283037); details: primary human bronchial epithelial cells; actives raise or lower the signal
# Outline: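 ELISA read-out of PAI-1 from human bronchial epithelial primary cells, 24 h post-dosing; bidirectional curve fit vs DMSO baseline, gain or loss of signal scored.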
# [17] = read-out: urokinase plasminogen activator (uPA), PLAU (gene 5328); assay: BSK_BE3C_uPA: BioMAP Diversity Plus: BE3C Assay for urokinase plasminogen activator (uPA) Biomarker Activity (AID 2283038); details: primary human bronchial epithelial cells; actives raise or lower the signal;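 note: uPA protein level quantified by ELISA in cell cultures; uPA read one day after compound addition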
# Outline: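 Human primary bronchial epithelial cells were exposed to chemical for 24 h, then uPA levels were measured by ELISA. Responses were fitted bidirectionally against DMSO as negative control and baseline. Parallel SRB staining of total protein gauged overt cytotoxicity.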
# [18] = read-out: Urokinase-type plasminogen activator receptor (uPAR), PLAUR (gene 5329); assay: BSK_BE3C_uPAR: BioMAP Diversity Plus: BE3C Assay for Urokinase-type plasminogen activator receptor (uPAR) Biomarker Activity (AID 2283039); details: primary human bronchial epithelial cells; actives raise or lower the signal;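 note: cells exposed to compound for one day before measurement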
# Outline: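 ELISA readout of uPAR on human lung primary bronchial epithelial cells, 24 h post-dosing. Bidirectional curve fit relative to DMSO vehicle baseline; gain or loss of signal both scored.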
# [19] = read-out: Interleukin-6 (IL6), IL6 (gene 3569); assay: BSK_CASM3C_IL6: BioMAP Diversity Plus: CASM3C Assay for Interleukin-6 (IL6) Biomarker Activity for (AID 2283040); details: primary human coronary artery smooth muscle cells; actives raise or lower the signal
# [20] = read-out: Matrix Metallopeptidase 1 (MMP1), MMP1 (gene 4312); assay: BSK_BE3C_MMP1: BioMAP Diversity Plus: BE3C Assay for Matrix Metallopeptidase 1 (MMP1) Biomarker Activity (AID 2283024); details: primary human bronchial epithelial cells; actives raise or lower the signal
# Outline: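 ELISA read-out of MMP1 in human lung bronchial epithelial primary cultures, 24 h post-dose; bidirectional curve fit vs DMSO baseline, gain or loss of signal scored.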
# Chain of human Vitamin D Receptor (VDR), VDR (gene 7421) (P11473 whole entry, looked up, the tested form may be a part): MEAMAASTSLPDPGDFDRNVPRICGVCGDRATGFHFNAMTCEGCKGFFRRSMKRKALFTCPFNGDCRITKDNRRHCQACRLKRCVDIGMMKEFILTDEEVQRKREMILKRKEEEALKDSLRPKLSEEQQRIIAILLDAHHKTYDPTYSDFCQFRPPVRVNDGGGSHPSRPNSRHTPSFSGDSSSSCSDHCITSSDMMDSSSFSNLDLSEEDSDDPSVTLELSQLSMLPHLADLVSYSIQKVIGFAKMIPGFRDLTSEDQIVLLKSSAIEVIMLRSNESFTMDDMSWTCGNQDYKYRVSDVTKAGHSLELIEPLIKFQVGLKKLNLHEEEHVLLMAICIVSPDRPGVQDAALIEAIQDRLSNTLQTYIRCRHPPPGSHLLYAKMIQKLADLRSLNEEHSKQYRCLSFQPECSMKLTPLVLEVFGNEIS
smiles,measurement,setting,value
CCCCC=O,outcome,[1],inactive
same,outcome,[2],inactive
same,outcome,[3],inactive
same,outcome,[4],inactive
same,outcome,[5],inactive
same,outcome,[6],inactive
same,outcome,[7],inactive
same,outcome,[8],inactive
same,outcome,[9],inactive
same,outcome,[10],inactive
same,outcome,[11],inactive
same,outcome,[12],inactive
same,outcome,[13],inactive
same,outcome,[14],inactive
same,outcome,[15],inactive
same,outcome,[16],inactive
same,outcome,[17],inactive
same,outcome,[18],inactive
same,outcome,[19],inactive
O=C(O)CCC(F)(F)C(F)(F)C(F)(F)C(F)(F)C(F)(F)C(F)(F)F,outcome,[1],inactive
same,outcome,[2],inactive
same,outcome,[3],inactive
same,outcome,[5],inactive
same,outcome,[6],inactive
same,outcome,[7],inactive
same,outcome,[8],inactive
same,outcome,[9],inactive
same,outcome,[10],inactive
same,outcome,[11],inactive
same,outcome,[12],inactive
same,outcome,[13],inactive
same,outcome,[14],inactive
same,outcome,[16],inactive
same,outcome,[17],inactive
same,outcome,[18],inactive
same,outcome,[19],inactive
CCCCCCCCCCCCCCC,outcome,[1],inactive
same,outcome,[3],inactive
same,outcome,[20],inactive
same,outcome,[4],inactive
same,outcome,[5],inactive
same,outcome,[6],inactive
same,outcome,[7],inactive
same,outcome,[8],inactive
same,outcome,[9],inactive
same,outcome,[10],inactive
same,outcome,[11],inactive
same,outcome,[12],inactive
same,outcome,[13],inactive
same,outcome,[15],inactive
same,outcome,[16],inactive
same,outcome,[17],inactive
same,outcome,[18],inactive
same,outcome,[19],inactive
CCC(C)c1ccccc1O (stereo not given),outcome,[1],inactive
same,outcome,[2],inactive
same,outcome,[3],inactive
same,outcome,[4],inactive
same,outcome,[5],inactive
same,outcome,[6],inactive
same,outcome,[7],inactive
same,outcome,[8],inactive
same,outcome,[9],inactive
same,outcome,[10],inactive
same,outcome,[11],inactive
same,outcome,[12],inactive
same,outcome,[13],inactive
same,outcome,[15],inactive
same,outcome,[16],inactive
same,outcome,[17],inactive
same,outcome,[18],inactive
same,outcome,[19],inactive
CS(=O)(=O)c1ccc([C@@H](CC2CCCC2)C(=O)Nc2cnccn2)cc1Cl,outcome,[1],inactive
same,AC50,[3],30.3 µM (active)
same,outcome,[4],inactive
same,outcome,[5],inactive
same,AC50,[6],19.2 µM (active)
same,outcome,[7],inactive
same,outcome,[8],inactive
same,AC50,[9],22.7 µM (active)
same,outcome,[10],inactive
same,outcome,[11],inactive
same,outcome,[12],inactive
same,AC50,[13],31 µM (active)
same,outcome,[14],inactive
same,outcome,[15],inactive
same,AC50,[16],29.2 µM (active)
same,outcome,[17],inactive
same,outcome,[18],inactive
same,outcome,[19],inactive
